Assay results reported in PubChem BioAssay AID687038 (Broad Institute, 2013).
Calls of active or inactive are those of the source.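 How the source made its calls: active means curve showing a falling signal whose half-maximal concentration is at most twice the top valid dose; inconclusive means flat curve with a moderate drop, or an unreliable fit; inactive means the rest.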

Test: miR-21 levels after miR-122 inhibitor treatment, dose response, selectivity assay for miR-122 inhibitor project, cell-based, Huh7, RT-qPCR, dry powder (AID 687038)
Conditions: Huh7 miR-21 levels, qRT-PCR, 48 h; series mostly up to 35 µM; relative miR-21 level (fold): at the top concentration

Relative miR-21 level (fold), inactive:
CCOC(=O)N1CCC(NC(=O)c2ccc3c(c2)sc2nc(-c4ccccc4)cn23)CC1 1 fold
C[C@H]1CN([C@@H](C)CO)S(=O)(=O)c2ccc(C#Cc3ccncc3)cc2O[C@@H]1CN(C)C(=O)C1CCOCC1 0.89 fold
C[C@H]1CN([C@@H](C)CO)C(=O)c2cc(-c3ccc(C#N)cc3)cnc2O[C@H]1CN(C)Cc1cncnc1 0.821 fold
C/C=C/c1cnc2c(c1)C(=O)N([C@@H](C)CO)C[C@H](C)[C@H](CN(C)S(=O)(=O)c1ccc(OC)cc1)O2 1.01 fold
C[C@H]1CN([C@@H](C)CO)C(=O)c2cc(-c3ccc(C#N)cc3)cnc2O[C@H]1CN(C)C(=O)Nc1ccc(C(F)(F)F)cc1 0.659 fold
CO[C@@H]1CN(C)C(=O)c2cc(NC(=O)c3cccc(Oc4ccccc4)c3)ccc2OC[C@H](C)NC[C@@H]1C 1.07 fold
COCC(=O)N(C)C[C@H]1Oc2cc(-c3ccccc3F)ccc2S(=O)(=O)N([C@H](C)CO)C[C@H]1C 1.56 fold
COCC(=O)N(C)C[C@H]1Oc2cc(C#Cc3cccnc3)ccc2S(=O)(=O)N([C@@H](C)CO)C[C@H]1C 1.05 fold
O=S(=O)(NCCc1ccncc1)c1ccccc1 1.14 fold
CCn1cc(C(=O)O)c(=O)c2cc(F)c(N3CCNCC3)nc21 1.59 fold
C[C@@H]1CN([C@H](C)CO)S(=O)(=O)c2ccc(/C=C/c3ccccc3)cc2O[C@@H]1CN(C)C(=O)c1cccnc1 0.881 fold
CN1C(=O)c2cc(NC(=O)c3cccc(F)c3)ccc2OC[C@H]2O[C@H](CC(=O)O)CC[C@@H]21 0.751 fold
C[C@H]1CN([C@@H](C)CO)C(=O)c2cc(-c3ccc(C#N)cc3)cnc2O[C@H]1CN(C)C(=O)c1ccccc1 1.1 fold
CN1C(=O)c2cc(NC(=O)c3cccc(F)c3)ccc2OC[C@@H]2O[C@H](CC(=O)O)CC[C@H]21 0.72 fold
Nc1ccc(Oc2ccc(Cl)cc2)cc1 0.488 fold
Cc1cccc(NC(=O)Nc2ccc3c(c2)C(=O)N(C)[C@@H]2CC[C@H](CC(=O)NCc4ccccc4Cl)O[C@H]2CO3)c1 2.03 fold
COc1cccc(-c2ccc3c(c2)O[C@H](CN(C)C(=O)C2CCOCC2)[C@H](C)CN([C@@H](C)CO)S3(=O)=O)c1 1.15 fold
COCC(=O)N(C)C[C@H]1Oc2cc(-c3ccc(C#N)cc3)ccc2S(=O)(=O)N([C@@H](C)CO)C[C@H]1C 0.872 fold
CN(CC(=O)Nc1cccc(Cl)c1)S(=O)(=O)c1ccc2c(c1)n(C)c(=O)c(=O)n2C 1.34 fold
O=C(CN=C1NS(=O)(=O)c2ccccc21)Nc1ccccc1N1CCCCCC1 2.33 fold
C[C@H]1CN([C@@H](C)CO)S(=O)(=O)c2ccc(C#Cc3ccncc3)cc2O[C@H]1CN(C)C(=O)C1CCOCC1 0.804 fold
O=C(c1ccc(CN2CCOCC2)cc1)N1CCc2ccccc21 1.02 fold
COc1cccc(C(=O)Nc2ccc3c(c2)C(=O)N(C)C[C@@H](OC)[C@@H](C)CN[C@@H](C)CO3)c1 1.21 fold
CNC[C@@H]1Oc2cc(C#CC3CCCCC3)ccc2S(=O)(=O)N([C@@H](C)CO)C[C@@H]1C 1.32 fold
CN1C(=O)c2cc(NC(=O)c3cccc(F)c3)ccc2OC[C@H]2O[C@@H](CC(=O)O)CC[C@H]21 2.53 fold
CCCCN(CCCC)C(=O)CN(C)S(=O)(=O)c1ccc2c(c1)n(C)c(=O)c(=O)n2C 0.957 fold
COCC(=O)N(C)C[C@@H]1Oc2ncc(-c3ccc(C#N)cc3)cc2C(=O)N([C@@H](C)CO)C[C@@H]1C 1.45 fold
O=C(CNCCC1=CCCCC1)Nc1ccccc1N1CCCCCC1 0.482 fold
C[C@H](CO)N1C[C@H](C)[C@@H](CN(C)C(=O)C2CCOCC2)Oc2cc(C#Cc3ccncc3)ccc2S1(=O)=O 0.591 fold
COc1ccc(-c2cnc3c(c2)C(=O)N([C@@H](C)CO)C[C@H](C)[C@H](CN(C)S(=O)(=O)c2ccc(OC)cc2)O3)cc1 0.767 fold
CCOC(=O)N1CCC(NC(=O)c2ccc3nc(N4CCC(C)CC4)sc3c2)CC1 0.949 fold
C[C@@H]1CN([C@H](C)CO)S(=O)(=O)c2ccc(C#Cc3ccncc3)cc2O[C@@H]1CN(C)C(=O)C1CCOCC1 0.867 fold
